Screening results: PubChem, several laboratories
MPTP inh: blocks calcium-induced mitochondrial swelling | 1.4% of 360,000 active | inhibition, % at 10 µM | isolated mouse mitochondria, Ca2+ swelling absorbance, 30 min | AID 602449;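 active = inhibition of 50% or more, scaled per plate between neutral and stimulator controls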;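 note: 0% = DMSO wells given calcium and 100% = 1 mM EGTA wells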
CSC inhib: blocks cancer stem cells. cancer stem cell-like cells viability, luminescence. inhibition, % at 7.5 µM. 1.1% of 300,000 active. AID 2717; in the data active = inhibition above about 75%; tested in HMLE shEcad cells
Beta apoptosis: blocks beta cell apoptosis | 0.8% of 300,000 active | INS-1E cytokine-induced death, ATP luminescence, 48 h; percent of positive-control rescue, neutral wells zero | protection from apoptosis, % (test concentration not listed);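 active = Every replicate reaches about 75%, or at least half do and their mean reaches it too, limit read from the data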;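 note: 0% = cytokine-treated negative control wells and 100% = positive control rescue; higher means more ATP so stronger rescue from cytokine killing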
Mdm2-MdmX inh: disrupts the human Mdm2-MdmX interaction | O15151+Q00987 | AID 485346 | 3% of 330,000 active | SaOS-2 split-luciferase Mdm2/MdmX complementation, luminescence | inhibition, % at 8 µM;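 active = inhibition of at least 50% at 8 µM in the primary screen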
Target sequence (O15151 whole entry, looked up): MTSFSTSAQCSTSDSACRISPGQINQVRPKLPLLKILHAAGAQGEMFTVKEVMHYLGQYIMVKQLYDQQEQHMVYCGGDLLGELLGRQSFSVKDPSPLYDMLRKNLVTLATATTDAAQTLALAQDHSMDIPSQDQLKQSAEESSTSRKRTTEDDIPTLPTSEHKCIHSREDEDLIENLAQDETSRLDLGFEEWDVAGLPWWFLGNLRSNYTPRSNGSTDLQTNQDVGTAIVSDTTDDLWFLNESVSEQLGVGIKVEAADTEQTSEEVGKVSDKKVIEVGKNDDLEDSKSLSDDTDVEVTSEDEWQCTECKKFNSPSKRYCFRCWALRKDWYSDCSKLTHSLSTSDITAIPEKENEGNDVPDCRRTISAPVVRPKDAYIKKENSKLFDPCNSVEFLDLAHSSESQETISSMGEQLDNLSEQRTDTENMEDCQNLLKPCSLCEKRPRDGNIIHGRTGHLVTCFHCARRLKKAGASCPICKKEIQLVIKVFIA
Target sequence (Q00987 whole entry, looked up): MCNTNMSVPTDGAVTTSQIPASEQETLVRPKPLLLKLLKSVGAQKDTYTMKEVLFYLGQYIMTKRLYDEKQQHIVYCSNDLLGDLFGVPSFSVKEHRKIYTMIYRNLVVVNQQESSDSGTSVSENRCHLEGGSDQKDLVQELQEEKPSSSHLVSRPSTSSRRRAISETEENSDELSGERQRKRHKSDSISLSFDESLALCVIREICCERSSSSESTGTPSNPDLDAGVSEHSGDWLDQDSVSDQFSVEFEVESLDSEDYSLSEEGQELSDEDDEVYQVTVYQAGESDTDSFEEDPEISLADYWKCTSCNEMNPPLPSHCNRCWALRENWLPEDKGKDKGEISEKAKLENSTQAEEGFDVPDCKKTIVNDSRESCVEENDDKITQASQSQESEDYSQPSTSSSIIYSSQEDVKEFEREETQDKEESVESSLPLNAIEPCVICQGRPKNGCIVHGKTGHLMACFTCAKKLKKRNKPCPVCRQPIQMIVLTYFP
Calb FLC: C. albicans growth modulation with fluconazole; C. albicans CaCi-2 (fluconazole-resistant clinical isolate) + fluconazole, Alamar Blue growth, 48 h; growth inhibition, % (concentration not given with the values); 0.57% of 300,000 active; AID 1979;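 active = growth inhibition above about 58% in most replicates, limit read from the data, passing the limit was not always enough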;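 note: all wells also contain fluconazole at 8 µg/ml as a sub-toxic cotreatment; 0% = median of DMSO wells and 100% = median of geldanamycin control wells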
SKKanGAS inh: SKKanGAS growth inhibition; S. pyogenes SKKanGAS, kanamycin growth, BacTiter-Glo, 6 h; AID 1662; inhibition, % at 7.5 µM; 1.3% of 300,000 active;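 active = mean replicate score, as percent of positive control median, at least 50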;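 note: strain carries kanamycin resistance gene driven by streptokinase promoter and grows in 40 µg/ml kanamycin; loss of luminescence reflects streptokinase promoter inhibition or plain growth inhibition; 0% = median of DMSO wells and 100% = positive control at its reference dose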
Mdm2 MdmX conf: human Mdm2/MdmX binding inhibition, confirmed; AID 489028; 55% of 10,000 active; luminescent assay; shares compounds with Mdm2-MdmX inh; inhibition, % at 8 µM; in the data active = inhibition above about 40%
Full FLuc ctr: counter-screen for Mdm2/MdmX inhibitors: full-length luciferase | shares compounds with Mdm2-MdmX inh | SaOS-2 full-length luciferase counterscreen, luminescence | inhibition, % at 8 µM | 77% of 6,200 active;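 active = mean inhibition at 8 µM reaching about 37%, which flags the compound as non-specific, limit read from the data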;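 note: p53-null SaOS-2 cells with luciferase driven by a doxycycline-inducible promoter; compound on cells about two nights before reading with doxycycline added after day one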
* hit, by the source's call; ? = inconclusive; . = no result given. Only some compounds are listed: those with a hit (about 5.4% of all), similar ones and a draw of the others.

SMILES | MPTP inh | CSC inhib | Beta apoptosis | Mdm2-MdmX inh | Calb FLC | SKKanGAS inh | Mdm2 MdmX conf | Full FLuc ctr
CCOC(=O)C1(Cc2cccc(F)c2)CCN(Cc2nc(CC)[nH]c2C)CC1 | -1 | 7 | -5 | -2 | 8 | -19 | . | .
C=CCNC(=O)c1ccc(Cn2c(=S)[nH]c3cc4c(cc3c2=O)OCO4)cc1 | 5 | 2 | 5 | 60* | 21 | -3 | 11 | .
CCOc1cc(/C=C2\CCCc3c2nc2ccccc2c3C(=O)O)ccc1OC | 0 | 7 | -2 | 15 | 2 | -8 | . | .
CC(=O)Nc1ccc(Nc2nc(C)nc3c2oc2ccccc23)cc1 | 0 | -9 | 15 | 25 | 3 | 16 | . | .
CCN1CCN(Cc2ccc(NC(=O)c3ccc(C)c(NC(=O)c4c[nH]c5cc(C(F)(F)F)ccc5c4=O)c3)cc2C(F)(F)F)CC1 | 11 | 105* | 99* | 100* | 12 | 92* | 100* | 52*
Cc1cc(C(=O)COC(=O)c2ccc(O)cc2)c(C)n1-c1ccccc1F | 1 | . | -2 | 57* | 20 | -2 | 64* | 138*
Cc1nc2ccccn2c1C(=O)/C=C/c1cccc([N+](=O)[O-])c1 | 2 | 88* | 102* | 99* | 21 | 7 | 97* | 28
COc1ccccc1NC(=S)NCCC(c1ccccc1)c1ccccc1 | 30 | -2 | -1 | 23 | . | . | . | .
Cc1cc(C(F)(F)F)n2nc(-c3cnn(C)c3C(F)(F)F)c(Cl)c2n1 | 2 | -2 | 5 | 4 | -6 | 2 | . | .
COc1ccc(NC(=O)c2cc(CC(C)C)nc3ccccc23)cc1 | 1 | -2 | -4 | 91* | 26 | -4 | 90* | 52*
O=C(/C=C/c1ccccc1)c1ccc2c(c1)OCCCCO2 | 9 | 0 | 4 | -169 | -3 | -4 | . | .
CCC(=O)Nc1cccc(C(=O)/C=C/c2cc(Br)ccc2OC)c1 | 3 | 1 | -9 | 97* | 9 | 6 | 80* | 59*
CC1CCN(CC(CS(=O)(=O)c2ccc([N+](=O)[O-])cc2)N2CCC(C)CC2)CC1 (configuration not stated) | 0 | ? | -31 | 100* | -18 | 8 | 100* | 50*
COc1ccc(-c2cc(=O)oc3cc4occ(C)c4cc23)cc1 | 0 | 40 | 3 | 20 | -10 | -4 | . | .
CC1=CC(C)(C)N2C(=O)C3(C(C#N)=C(N)Oc4cc(C)oc(=O)c43)c3cc(C)cc1c32 (configuration not stated) | 1 | 1 | -1 | -4 | -12 | 9 | . | .
O=C(Cc1n[nH]c(=O)c2ccccc12)OCC(=O)c1ccc(F)cc1 | 1 | -9 | -2 | 19 | -1 | 1 | . | .
Cn1c(SCC(=O)Nc2cc([N+](=O)[O-])ccc2F)nnc1C(F)(F)F | 5 | -8 | -2 | -10 | -3 | 3 | . | .
O=C(Nc1cccc(Cl)c1)c1nc[nH]c1C(=O)NCCCCNC(=O)c1[nH]cnc1C(=O)Nc1cccc(Cl)c1 | 0 | . | 13 | 86* | . | . | -19 | .
COc1cccc(Sc2nc(-c3ccccc3)ncc2S(C)(=O)=O)c1 | 1 | . | . | 62* | 10 | -1 | 36 | .
Cc1ccc(NC(=S)Nc2ccc3nc(-c4ccccn4)c(-c4ccccn4)nc3c2)cc1C | -1 | 6 | 2 | . | . | . | . | .
CC1CC(C)CN(S(=O)(=O)c2ccc(F)c(C(=O)Nc3ccc(Cl)cc3F)c2)C1 (configuration not stated) | 1 | . | . | 52* | -6 | -5 | 12 | .
Cc1nc2c(c(C)nn2-c2ccccc2)c(C)c1CCC(=O)Nc1ccc(CN2CCCC2)cc1 | 1 | 19 | 24 | 64* | 4 | 4 | 35 | 53*
CC(C)[C@H](NC(=O)NCCc1ccc(Cl)cc1)C(=O)O | -2 | . | 2 | -7 | 1 | -3 | . | .
COc1ccc(NC(=O)CSc2nc3c(sc4ccccc43)c(=O)n2CCCN2CCCC2)cc1 | -1 | 8 | -3 | 98* | -22 | 7 | 70* | 23
O=C(N/N=C/c1cc([N+](=O)[O-])ccc1O)C1CCCCC1 | 21 | -4 | 34 | 4 | 9 | -4 | . | .
SMILES | MPTP inh | CSC inhib | Beta apoptosis | Mdm2-MdmX inh | Calb FLC | SKKanGAS inh | Mdm2 MdmX conf | Full FLuc ctr
O=C(COC(=O)/C=C/c1ccc2c(c1)OCO2)NCc1ccc(F)cc1 | 0 | . | . | . | . | . | . | .
O=C(N/N=C/c1cc(Cl)ccc1O)c1ccccc1Br | 11 | 21 | 110* | 54* | 44 | ? | 58* | 44*
O=C1CCCN1C(=O)CSc1ncnc2sccc12 | -2 | . | . | -6 | . | . | . | .
CN(C)c1ccc(Nc2ncnc3ccc(Br)cc23)cc1 | -1 | 10 | -5 | 78* | -2 | -4 | 68* | 37*
Cc1nnc2ccc(-c3cccc(NS(=O)(=O)c4ccccc4[N+](=O)[O-])c3)nn12 | -1 | 24 | 13 | 56* | 3 | 38 | 55* | 82*
O=C(NC1CCCCC1)C1CCN(C(=O)c2ccccc2Cl)CC1 | 0 | -8 | -5 | -7 | -3 | -1 | . | .
Cc1cc(C)nc(SCc2ccc(C(=O)N/N=C/c3ccc(C(=O)O)cc3)cc2)n1 | -1 | -7 | -16 | 4 | 14 | 7 | . | .
COc1ccc(Sc2ccc(-c3nc4cnccn4c3NC3CCCCC3)cc2OC)cc1 | 0 | 104* | 4 | 85* | . | . | -4 | .
CCN1CCN(c2ccc(S(=O)(=O)N3CCOCC3)cc2NC(=O)/C=C/c2ccc([N+](=O)[O-])cc2)CC1 | 0 | . | 6 | 100* | 0 | -8 | 48* | 64*
CC(C)c1cccc(-c2ccc3c(c2)S(=O)(=O)c2cccc(C(=O)NCc4ccccc4Cl)c2C3=O)c1 | -4 | 31 | -4 | 89* | . | . | 16 | .
Cc1nc(C(=O)Nc2ccc(Cl)cc2)sc1C1(C)CC(c2cccc([N+](=O)[O-])c2)=NO1 (configuration not stated) | 1 | 5 | 14 | 61* | -8 | 19 | 36 | 47*
CCOc1cc(N2CCOCC2)c(OCC)cc1NC(=O)c1ccc(S(=O)(=O)N(C)C)cc1 | 3 | 4 | 1 | -8 | ? | -4 | . | .
Cc1ccccc1OCC(=O)OC(C(=O)c1ccccc1)c1ccccc1 (configuration not stated) | 0 | -4 | 1 | 8 | -6 | 3 | . | .
CCNC(=S)N1CCN(c2ccc([N+](=O)[O-])cc2)CC1 | 1 | 2 | . | 3 | 7 | -12 | . | .
CN1CCC(N(C)C(=O)/C=C/c2cn(-c3ccccc3)nc2-c2cccs2)CC1 | -2 | 42 | 5 | 76* | 33 | -2 | 35 | 67*
CCOc1ccc(CN(C(=O)/C=C/c2ccco2)C2CCS(=O)(=O)C2)cc1 (configuration not stated) | -2 | -4 | -5 | -13 | 13 | -2 | . | .
Cc1noc(C)c1C(=O)NNc1ccc(C(C)C)cc1 | 1 | 59 | -1 | -12 | 2 | 24 | . | .
O=C1C=C(NCc2ccc(Cl)cc2)CC(c2ccco2)C1 (configuration not stated) | -1 | -3 | -1 | -24 | -13 | 3 | . | .
